From PubChem
Sfp inh: Sfp phosphopantetheinyl transferase inhibition; Biochemical Sfp PPTase activity, qHTS; Potency, µM, most hits filed as inhibitors; 310,000 compounds, 3.5% hits;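 note: the enzyme is Sfp with the accession as filed and its product quenches rhodamine fluorescence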
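Reaction rates are the 30-min fluorescence difference (ex 525, em 598 nm) in wells containing 15 nM Sfp, 5 uM rhodamine-CoA and 12.5 uM BHQ-2-YbbR at pH 7.6 with 10 mM MgCl2.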
BAZ2B block: inhibitors of human BAZ2B bromodomain. Q9UIF8. AlphaScreen BAZ2B-H3K14Ac peptide displacement. Potency, µM (doses to about 114 µM), actives largely listed as inhibitors. 360,000 compounds, 4.4% hits; note: nearly all actives have a fitted effect of over 60% in size
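AlphaScreen displacement: compounds (up to 110uM) incubated 30 min at room temperature with a preformed 50 nM BAZ2B/50 nM biotinylated H3K14Ac peptide complex in PBS pH 7.4 with Tween-20. Donor and acceptor beads at 10 ug/mL final added, 20 min light-protected before reading.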
G9a block: blocks human histone lysine methyltransferase G9a | Q96KQ7 | G9a H3K9 monomethylation, AlphaScreen, 2 h | Potency, µM (highest dose often 102 µM), most hits filed as inhibitors | 350,000 compounds, 8.8% hits | AID 504332; note: nearly all actives have a fitted effect of over 75% in size
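Chemiluminescent proximity detection of H3K9 monomethylation, read after 10 min bead incubation in the dark. Reaction: 20 nM G9a, 500 nM biotin-H3K9 peptide, 20 uM SAM cofactor, 2 h, room temperature, following 15 min enzyme-compound preincubation.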
HP1b chromo inh: blocks HP1-beta chromodomain binding to methylated histone tails; P83916; AlphaScreen HP1-beta / biotin-H3K9me3 peptide binding; Potency, µM (highest dose often 114 µM), hits mostly inhibitors; 390,000 compounds, 0.56% hits; note: nearly all actives have a fitted effect of over 70% in size
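Compound inhibition of the preformed complex between 50 nM HP1-beta and 50 nM biotinylated H3K9me3 peptide was read by AlphaScreen. Buffer was PBS pH 7.4 with 0.01% Tween-20. Incubations ran 30 min at room temperature, with 10 ug/mL donor/acceptor beads.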
L3MBTL1 inh: blocks human L3MBTL1. AlphaScreen L3MBTL1–H3K9me1 peptide binding. Q9Y468. Potency, µM (doses to about 57.1 µM), hits mostly inhibitors. 230,000 compounds, 0.66% hits; note: nearly all actives have a fitted effect of over 60% in size
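AlphaScreen proximity signal between nickel-chelate acceptor and streptavidin donor beads (final 10 ug/mL) reports binding of 50 nM L3MBTL1 to 75 nM biotin-H3 K9me1 peptide; complex incubated with compounds 30 min at room temperature; cefsulodin titration as control.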
JMJD2A Tudor: blocks the human JMJD2A Tudor domain; Potency, µM (doses to about 114 µM), hits mostly inhibitors; AlphaScreen JMJD2A-Tudor / H3K4me3 peptide binding; O75164; 390,000 compounds, 4.4% hits; note: nearly all actives have a fitted effect of over 50% in size
Target sequence (O75164 whole entry, looked up, the tested form may be a part): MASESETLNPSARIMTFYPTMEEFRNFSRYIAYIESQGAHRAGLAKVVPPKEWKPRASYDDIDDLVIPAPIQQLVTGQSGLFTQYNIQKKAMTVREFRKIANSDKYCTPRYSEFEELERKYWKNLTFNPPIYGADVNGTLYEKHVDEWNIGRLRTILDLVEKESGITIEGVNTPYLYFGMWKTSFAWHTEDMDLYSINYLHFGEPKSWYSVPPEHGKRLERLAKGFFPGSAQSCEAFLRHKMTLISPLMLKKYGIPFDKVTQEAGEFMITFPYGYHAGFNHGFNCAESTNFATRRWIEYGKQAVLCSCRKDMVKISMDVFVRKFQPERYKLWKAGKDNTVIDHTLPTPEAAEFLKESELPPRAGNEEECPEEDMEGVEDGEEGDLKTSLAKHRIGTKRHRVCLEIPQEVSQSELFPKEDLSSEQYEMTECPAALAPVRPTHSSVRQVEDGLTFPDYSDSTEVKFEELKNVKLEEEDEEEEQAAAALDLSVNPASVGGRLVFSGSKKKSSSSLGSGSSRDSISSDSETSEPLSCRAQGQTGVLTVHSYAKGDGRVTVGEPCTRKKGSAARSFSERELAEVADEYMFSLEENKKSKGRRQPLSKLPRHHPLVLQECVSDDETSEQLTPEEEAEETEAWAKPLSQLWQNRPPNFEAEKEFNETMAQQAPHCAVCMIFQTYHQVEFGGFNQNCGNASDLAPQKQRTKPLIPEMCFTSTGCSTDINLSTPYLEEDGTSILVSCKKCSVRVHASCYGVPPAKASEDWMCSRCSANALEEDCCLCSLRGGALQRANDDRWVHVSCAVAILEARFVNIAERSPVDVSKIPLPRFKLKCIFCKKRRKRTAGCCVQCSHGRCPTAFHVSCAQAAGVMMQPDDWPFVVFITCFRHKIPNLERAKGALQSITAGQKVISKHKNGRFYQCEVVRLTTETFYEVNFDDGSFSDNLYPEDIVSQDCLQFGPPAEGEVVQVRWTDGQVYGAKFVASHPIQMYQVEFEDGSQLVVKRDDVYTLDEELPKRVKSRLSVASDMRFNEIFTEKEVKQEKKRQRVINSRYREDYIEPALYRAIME
Numbers stand for hits; . = inactive; ? = inconclusive; / = not tested or not shown; ! = not active in a repeat; [ ] = remark or other dose. An excerpt weighted towards active compounds, which were near 12% of everything screened. Calls come from the whole dose curve; as a rule, active = well fitted curve in the direction sought with a large enough effect; inconclusive = small, poorly fitted or top-dose-only effect, or another doubt; inactive = no such curve, though single readings can be large; an effect the other way counts as inactive or inconclusive.

SMILES	Sfp inh	BAZ2B block	G9a block	HP1b chromo inh	L3MBTL1 inh	JMJD2A Tudor
CCn1c2ccccc2c2cc(NC(=O)c3ccc(Br)o3)ccc21	11µM	?	11µM	?	/	20µM
CCOc1cc(CNCc2ccccc2)ccc1OCC(=O)NC1CCCCC1	.	.	.	.	/	.
CC(C)(C)c1ccc(S(=O)(=O)N2CCN(CCC#N)CC2)cc1	.	.	.	.	.	.
CC(=O)Nc1ccc(S(=O)(=O)N2CCN(S(=O)(=O)c3ccccc3)CC2)cc1	.	.	.	.	.	.
CNc1nc(-c2ccccc2C(F)(F)F)nc2ccccc12	.	/	/	/	/	/
O=C1OC(c2ccc(F)cc2)=C/C1=C\c1ccc([N+](=O)[O-])o1	?	45µM	10µM	/	/	/
Cc1ccc(-n2nc(C)c3c2NC2=C(C(=O)CC(C)(C)C2)C3c2ccccc2OCC(=O)O)cc1 (stereo unspecified)	.	/	?	.	.	56µM
O=c1c(-c2ccc(Cl)cc2)nc2cnc(N3CCNCC3)nc2n1Cc1ccc(F)cc1	45µM	/	.[12.7 µM]	/	/	/
CCCc1cc(=O)[nH]c(Nc2cc(Cl)ccc2OC)n1	/	.	.	.	/	.
c1ccc2sc(NCC3CCCO3)nc2c1 (stereo unspecified)	.	.	.	.	.	.
C/C(=N\NC(=O)c1cc(-c2ccco2)nc2ccccc12)c1cccnc1	.	.	39.8µM	.	.	.
O=C(Cc1ccccc1)NCc1n[nH]c(=S)n1-c1ccccc1	.	.	?	?	/	.[11.4 µM]
Cc1cccc(C)c1NC(=O)CNC(=O)CCNC(=O)c1ccco1	/	.	?	.	.	.
C#CCOCCOCCOCCNc1nc(N2CCN(C(=O)[C@H]([C@@H](C)CC)n3cc([C@@H](N)CO)nn3)CC2)nc(N2CCN(C(=O)[C@H](CCCCN)n3cc([C@@H](N)CC(C)C)nn3)CC2)n1	.	79µM	?	.	.	50µM
CC(C)Oc1ccc(CNS(=O)(=O)c2csc(C(N)=O)c2)cc1	.	.	.	.	/	.
CC(=O)N1C(=O)CC(C)N(C(C)=O)c2ccc([N+](=O)[O-])cc21 (stereo unspecified)	.	.	20µM	.	.	?
CSc1ccc(S(=O)(=O)N2CCC(C(=O)NC3CC3)CC2)cc1	.	.	35µM	.	/	.
O=C(NC1CCCC1)c1ccccc1OCc1ccccc1	.	.	.	.	.	.
O=C(NCCN1CCCCC1)Nc1ccc([N+](=O)[O-])cc1	.	.	79µM	.	.	.
O=C(CSc1nnc(-c2ccc(C(F)(F)F)cn2)o1)Nc1cccc(Cl)c1	.	50.1µM	.	.	.	.
CCOc1ccccc1NC(=O)C1CCN(S(=O)(=O)c2cc(Br)cc3c2N(C(C)=O)CC3)CC1	/	.	.	.	/	.
Cc1ccc(S(=O)(=O)N2CCN(C(=O)COc3ccc(C)nc3[N+](=O)[O-])CC2)c(C)c1	.	/	.	.	.	.
Cc1c(C)c(C)c(CN2CCSCC2)c(C)c1C	.	.	.	.	.	.
COc1cc2c(cc1OC)CN(C(=O)c1ccc(N3CCCC3)c([N+](=O)[O-])c1)CC2	/	44.7µM	.[2.33 µM]	?	.	50.1µM
COc1cc2[nH]c(=S)nc(NCCCOC(C)C)c2cc1OC	.	50µM	45µM	.	/	?
SMILES	Sfp inh	BAZ2B block	G9a block	HP1b chromo inh	L3MBTL1 inh	JMJD2A Tudor
COC(=O)c1[nH]c2cc(OC)ccc2c1NC(=O)CCN1CCCC(C)(C)C1	.	.	56.2µM	.	.	.
COc1ccc(C2=NC3(CCCCCC3)N(CC(=O)Nc3ccc(C)c(C)c3)C2=O)cc1	/	.	.	.	/	.
O=C(c1ccc(-c2cccc(C(F)(F)F)c2)o1)N1CCN(c2ccccc2)CC1	/	.	3.55µM	.	.	.
CCN1CCN(c2ccc(S(=O)(=O)N3CCOCC3)cc2NC(=O)c2sccc2C)CC1	/	.	13µM	.	.	.
N=C(N)SCCc1cccc(CCSC(=N)N)c1	/	/	3.5µM	.	/	.
O=C(COC(=O)c1ccc(O)cc1)Nc1ncc(Cl)cc1Cl	.	79µM	?	.	?	.
Cc1ccsc1/C=C1/CN(C)Cc2c1nc1ccccc1c2C(=O)O	?	.	/	.	.	.
COC(=O)C1=C(C(=O)OC)[C@@H]2Nc3ccccc3[C@@]23C[C@@H](C(=O)OC)N(S(=O)(=O)c2ccc(Br)cc2)C3=N1	.	/	/	/	/	/
N#C/C(=C\c1cccnc1)c1nc2c(s1)CCCC2	.	.	.	.	.	.
O=C(Cc1ccc(NC(=O)N2CCSc3ncccc32)cc1)NCc1ccccc1	/	.	.	.	/	.
CC1(C)CC(=O)C(C(=O)C2CCN(S(=O)(=O)c3ccccc3)CC2)C(=O)C1	.	.	.	.	/	100µM
O=S1(=O)N=C(Nc2nncs2)c2ccccc21	50µM	56µM	2µM	.	/	?
Cc1ccc(S(=O)(=O)N2CCN(CN3C(=O)CC4(CCCC4)C3=O)CC2)cc1	/	.	.	.	.	.
O=C(Nc1ccccc1N1CCCC1)C1CCN(C(=O)c2ccc(Cl)cc2)CC1	/	.	50.1µM	.	.	.
C(=N\n1cnnc1)/c1cccc(Oc2ccccc2)c1	.	.	.	.	/	.
COc1cc2ccccc2cc1C(=O)NC(=S)Nc1ccc(C(=O)O)cc1	.	50.1µM	?	.	/	50.1µM
C#CCOCCOCCOCCNc1nc(N2CCN(C(=O)C([C@@H](C)CC)n3cc(C(N)CC(C)C)nn3)CC2)nc(N2CCN(C(=O)[C@H](CCC(=O)O)n3cc(C(N)CC(C)C)nn3)CC2)n1 (stereo partly specified)	.	79µM	.[12.7 µM]	.	.	79µM
C=CCn1c(N)c(C(=O)NCC2CCCO2)sc1=S (stereo unspecified)	.	.	.[12.7 µM]	.	/	.[11.4 µM]
COc1ccc(CNC(=O)c2cc(=O)[nH]c3ccc(S(=O)(=O)N4CCCC4)cc23)c(OC)c1	/	.	.	.	/	.
COc1ccc(O)c(/C=N/NC(=S)Nc2cccc(S(=O)(=O)N(C)C)c2)c1	.	7.9µM	?	.	10µM	22µM
CCOC(=O)COn1c(=O)c(-c2cccs2)[n+]([O-])c2ccccc21	10µM	?	?	.	.	.
COc1ccc(CCNC(=O)c2cc3c(=O)n4cccc(C)c4nc3n2C)cc1	/	.	.	.	/	.
CCOC(=O)c1ccc(N2C(=O)CC(NC3CCN(C(=O)c4ccc(F)cc4)CC3)C2=O)cc1 (stereo unspecified)	.	.	45µM	.	.	.
O=C(N/N=C/c1cccc([N+](=O)[O-])c1)c1ccc2c(c1)OCCO2	.	.	.	.	.	.
c1ccc(CNCCC(Cc2ccccc2)c2ccco2)cc1 (stereo unspecified)	.	.	?	.	.	.
Cc1ccc(OCC(=O)NCc2ccco2)c([N+](=O)[O-])n1	.	.	.	.	.	.
COc1cccc(-c2sc3ccc(OC)cc3c2-c2ccc(OCCN(C)C)cc2)c1	/	/	/	?	.	28.2µM
